{"source": "the OligoGym collection"}
{"biological_target": "OSBPL11", "experiment": "pooled miR-30 sensor sort-seq; sequence = guide strand", "details": "shRNA"}
{"sequence": "TATCTGAAGTCTGCTAACCCAG", "sensor-assay potency score (higher = more potent)": -1.27}
{"sequence": "TAAATTAGTTCTTTTGCTCAGT", "sensor-assay potency score (higher = more potent)": -0.186}
{"sequence": "TATACTTCATTAAATAGCCATA", "sensor-assay potency score (higher = more potent)": -1.62}
{"sequence": "TTCTTTACCACTTTGGTCTTGC", "sensor-assay potency score (higher = more potent)": 0.433}
{"sequence": "TTTACTTCAGCTGTAACCCGAT", "sensor-assay potency score (higher = more potent)": 0.406}
{"sequence": "TTGTGCTTTACTTCAGCTGTAA", "sensor-assay potency score (higher = more potent)": -0.271}
{"sequence": "TTTACCACTTTGGTCTTGCTGC", "sensor-assay potency score (higher = more potent)": -0.424}
{"sequence": "TTGACTTGGTCTCCTCTGCGAT", "sensor-assay potency score (higher = more potent)": -0.7}
{"biological_target": "OSBPL2", "experiment": "pooled miR-30 sensor sort-seq; sequence = guide strand", "details": "shRNA"}
{"sequence": "TAGAATTACATCCTTGATCAGG", "sensor-assay potency score (higher = more potent)": -0.471}
{"sequence": "TTTTTGTCTTGAATGTGTCCTT", "sensor-assay potency score (higher = more potent)": 0.356}
{"sequence": "TTTAAAATCTCCACTGTCCCAT", "sensor-assay potency score (higher = more potent)": -0.254}
{"sequence": "TTCTCTCTGCTTCTCCTCCAGC", "sensor-assay potency score (higher = more potent)": -1}
{"sequence": "TCTAAGTCAATCATTCCCGTGA", "sensor-assay potency score (higher = more potent)": 0.725}
{"sequence": "TTCAGGATGGTCCACACGCTGA", "sensor-assay potency score (higher = more potent)": -1.77}
{"sequence": "TAAATCTGAATCCTAAATCTTC", "sensor-assay potency score (higher = more potent)": -0.577}
{"sequence": "TTTGTTTTTGTCTTGAATGTGT", "sensor-assay potency score (higher = more potent)": 0.222}
{"sequence": "TTAATTAGAATTACATCCTTGA", "sensor-assay potency score (higher = more potent)": 1.08}
{"sequence": "TTGAATGTGTCCTTCCACCTTG", "sensor-assay potency score (higher = more potent)": -0.0307}
{"sequence": "TTGAAGGCGATTGGCATCGTGA", "sensor-assay potency score (higher = more potent)": -0.348}
{"sequence": "TTTTGTCTTGAATGTGTCCTTC", "sensor-assay potency score (higher = more potent)": 0.333}
{"biological_target": "OSBPL3", "experiment": "pooled miR-30 sensor sort-seq; sequence = guide strand", "details": "shRNA"}
{"sequence": "TATAGTATTGCTCGTAGCCTTT", "sensor-assay potency score (higher = more potent)": -1.22}
{"sequence": "TGAAGCTATAGTATTGCTCGTA", "sensor-assay potency score (higher = more potent)": -0.222}
{"sequence": "TAGAAGAATCTCTTATGCCAGC", "sensor-assay potency score (higher = more potent)": -0.865}
{"sequence": "TTCTTCTCCGGGACTTCGCTTC", "sensor-assay potency score (higher = more potent)": 0.0582}
{"sequence": "TACATTCATATAAACAATCAGG", "sensor-assay potency score (higher = more potent)": -0.979}
{"sequence": "TCTACTTTCATTAGAAAGCTGA", "sensor-assay potency score (higher = more potent)": -0.307}
{"sequence": "TTCTTGATGACAATCTCTCCAT", "sensor-assay potency score (higher = more potent)": -0.313}
{"sequence": "TTCATCTCTGGAGTTTTCGGAT", "sensor-assay potency score (higher = more potent)": -0.271}
{"sequence": "TTGGAGATAACAGAACTTCCTG", "sensor-assay potency score (higher = more potent)": 0.0622}
{"sequence": "TTGCTCTCCATACACAGGCAGA", "sensor-assay potency score (higher = more potent)": -1.4}
{"sequence": "TTCTTTACAGACATCACTGAGA", "sensor-assay potency score (higher = more potent)": 0.168}
{"sequence": "TAAATCGAGTGTCAGTAGGTGG", "sensor-assay potency score (higher = more potent)": -1.06}
{"biological_target": "OSR1", "experiment": "pooled miR-30 sensor sort-seq; sequence = guide strand", "details": "shRNA"}
{"sequence": "TAGGTTGTAGGACTTGGTGAAG", "sensor-assay potency score (higher = more potent)": -1.09}
{"sequence": "TTGGAGTGAATATATCTGTGGT", "sensor-assay potency score (higher = more potent)": 0.0172}
{"sequence": "TAGGACTTGGTGAAGTGGCGGC", "sensor-assay potency score (higher = more potent)": 0.00529}
{"sequence": "TTTCCCACACTCTTGACACTTG", "sensor-assay potency score (higher = more potent)": -0.209}
{"sequence": "TTGAGCGCTGGAACGCTGCCTC", "sensor-assay potency score (higher = more potent)": -0.183}
{"sequence": "ATATCTGTGGTCTCGCAGGTGG", "sensor-assay potency score (higher = more potent)": -0.964}
{"sequence": "TTCTTTTCTGGAGACAGCTTGG", "sensor-assay potency score (higher = more potent)": -0.688}
{"sequence": "TTTGGAGTGAATATATCTGTGG", "sensor-assay potency score (higher = more potent)": -0.758}
